Results filed as inconclusive are left out. Entries that show only a call come without a potency. A number with no mark means an inactive call. Activity calls are given as the source filed them. Calls come from the whole dose curve; as a rule, active = well fitted inhibition curve with a large enough effect; inconclusive = small, poorly fitted or top-dose-only effect; inactive = flat fitted curve, though single readings scatter.
How the values were obtained:
[1] = qHTS profiling for inhibitors of Plasmodium falciparum proliferation (AID 504749); note: nearly all actives have a fitted effect of over 60% in size; details: P. falciparum in erythrocytes, SYBR Green DNA, 72 h
In short: (§1)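 SYBR Green fluorescence of parasite DNA, read after lysis and overnight dark incubation, measured growth over 72 h in erythrocyte culture at 0.3% parasitemia and 2.5% hematocrit. Data normalised to DMSO and 0.29 uM artemisinin, with plate-drift correction.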

3D7 = experiment: as above; details: P. falciparum in erythrocytes, SYBR Green DNA, 72 h; series mostly up to 28.7 µM
In short: as §1

7G8 = experiment: as above; details: P. falciparum in erythrocytes, SYBR Green DNA, 72 h; series mostly up to 28.7 µM
In short: as §1

AA1029 = experiment: as above; details: P. falciparum in erythrocytes, SYBR Green DNA, 72 h; series mostly up to 28.7 µM
In short: as §1

AS120 = experiment: as above; details: P. falciparum in erythrocytes, SYBR Green DNA, 72 h; series mostly up to 28.7 µM
In short: as §1

ATS189 = experiment: as above; details: P. falciparum in erythrocytes, SYBR Green DNA, 72 h; series mostly up to 28.7 µM
In short: as §1

ATS95 = experiment: as above; details: P. falciparum in erythrocytes, SYBR Green DNA, 72 h; series mostly up to 28.7 µM
In short: as §1

C2A = experiment: as above; details: P. falciparum in erythrocytes, SYBR Green DNA, 72 h; series mostly up to 28.7 µM
In short: as §1

CP185 = experiment: as above; details: P. falciparum in erythrocytes, SYBR Green DNA, 72 h; series mostly up to 28.7 µM
In short: as §1

CP191 = experiment: as above; details: P. falciparum in erythrocytes, SYBR Green DNA, 72 h; series mostly up to 28.7 µM
In short: as §1

CP192 = experiment: as above; details: P. falciparum in erythrocytes, SYBR Green DNA, 72 h; series mostly up to 28.7 µM
In short: as §1

CP194 = experiment: as above; details: P. falciparum in erythrocytes, SYBR Green DNA, 72 h; series mostly up to 28.7 µM
In short: as §1

CP203 = experiment: as above; details: P. falciparum in erythrocytes, SYBR Green DNA, 72 h; series mostly up to 28.7 µM
In short: as §1

CP211 = experiment: as above; details: P. falciparum in erythrocytes, SYBR Green DNA, 72 h; series mostly up to 28.7 µM
In short: as §1

CP215 = experiment: as above; details: P. falciparum in erythrocytes, SYBR Green DNA, 72 h; series mostly up to 28.7 µM
In short: as §1

CP217 = experiment: as above; details: P. falciparum in erythrocytes, SYBR Green DNA, 72 h; series mostly up to 28.7 µM
In short: as §1

CP201 = experiment: as above; details: P. falciparum in erythrocytes, SYBR Green DNA, 72 h; series mostly up to 28.7 µM
In short: as §1

[2] = at 12.8 µM (top of the series), parasite line A
[3] = at 12.8 µM (top of the series), parasite line B
[4] = at 28.7 µM (top of the series), parasite line A
[5] = at 28.7 µM (top of the series), parasite line B
Potency is the fitted concentration of half-maximal effect.

Compound | activity, negative = inhibition [1, 2] [%] | activity, negative = inhibition [1, 3] [%] | Potency (3D7) | Potency (7G8) | Potency (AA1029) | Potency (AS120) | Potency (ATS189) | Potency (ATS95) | Potency (C2A) | Potency (CP185) | Potency (CP191) | Potency (CP192) | Potency (CP194) | Potency (CP203) | Potency (CP211) | Potency (CP215) | Potency (CP217) | activity, negative = inhibition [1, 4] [%] | activity, negative = inhibition [1, 5] [%] | Potency (CP201)
CNCCc1ccccn1 | 6.01 | 8.04 | inactive | inactive | inactive | inactive | inactive | inactive | inactive | inactive | inactive | inactive | inactive | inactive | inactive | inactive | inactive | – | – | –
CCOc1ccc(NC(C)=O)cc1 | – | – | inactive | inactive | inactive | inactive | inactive | inactive | inactive | inactive | inactive | inactive | inactive | inactive | inactive | – | inactive | -9.23 | 8.77 | inactive
CC[C@H](c1ccc(O)cc1)[C@@H](CC)c1ccc(O)cc1 | -8.43 | 3.18 | inactive | inactive | inactive | inactive | inactive | inactive | inactive | inactive | inactive | inactive | inactive | inactive | – | inactive | inactive | – | – | inactive
C/C=C/c1ccc(O)c(OC)c1 | – | – | inactive | 10 µM (active) | inactive | inactive | inactive | inactive | inactive | inactive | inactive | inactive | inactive | inactive | inactive | – | inactive | 3.92 | -10.3 | inactive
CC(=O)NO | – | – | inactive | inactive | inactive | inactive | inactive | inactive | inactive | inactive | inactive | inactive | inactive | inactive | inactive | inactive | inactive | -5.99 | 17.5 | –
N#CCC(=O)NN | – | – | inactive | inactive | inactive | inactive | inactive | inactive | inactive | inactive | inactive | inactive | inactive | inactive | inactive | – | inactive | 10.6 | 7.8 | inactive
O=C(O)CCNC(=O)c1ccccc1 | – | – | inactive | inactive | inactive | inactive | inactive | inactive | inactive | inactive | inactive | – | inactive | inactive | inactive | inactive | inactive | 0.623 | 11.8 | inactive
CCCCNC(=O)NS(=O)(=O)c1ccc(N)cc1 | – | – | inactive | inactive | inactive | inactive | inactive | inactive | inactive | inactive | inactive | inactive | inactive | inactive | inactive | inactive | inactive | 5.61 | 12.3 | inactive
CNCCCCOc1ccccc1Cc1ccccc1 | – | – | inactive | 6.31 µM (active) | 5.01 µM (active) | – | – | – | – | – | – | inactive | – | 4.26 µM (active) | – | – | – | -10.8 | -10.9 | –
CN1CCN(c2cc3c(cc2F)c(=O)c(C(=O)O)cn3-c2ccc(F)cc2)CC1 | – | – | inactive | inactive | inactive | – | inactive | inactive | inactive | inactive | inactive | inactive | – | inactive | inactive | – | inactive | -21.3 | -17.5 | inactive
CC(=O)NC(=O)c1ccccc1O | – | – | inactive | inactive | inactive | inactive | inactive | inactive | inactive | inactive | inactive | inactive | inactive | inactive | – | inactive | inactive | -1.16 | 7.59 | inactive
CC(C)CCCC(C)N (stereo not given) | – | – | inactive | inactive | inactive | inactive | inactive | inactive | inactive | inactive | inactive | inactive | inactive | inactive | inactive | inactive | inactive | 13 | -1.67 | inactive
CN(C)CCC[C@@]1(c2ccc(F)cc2)OCc2cc(C#N)ccc21 | – | – | inactive | inactive | – | inactive | inactive | inactive | inactive | inactive | – | inactive | inactive | – | inactive | – | inactive | 3.06 | 6.35 | inactive
CC(=O)NCCCCCC(=O)O | – | – | inactive | inactive | inactive | inactive | inactive | inactive | inactive | inactive | inactive | inactive | inactive | inactive | – | inactive | inactive | 7.94 | 13.3 | inactive
